Screens from PubChem.
Compounds with a hit are over-represented: about 2.4% of the library has one in this group of screens.
Cruzain Triton: blocks cruzain activity in presence of Triton detergent; Potency, µM, for inactives: max response, negative = inhibition, hits mostly inhibitors; hit rate 0.43% among 200,000; P25779; purified cruzain, Z-FR-AMC fluorescence, 0.01% Triton;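 also: plate controls were neutral wells for no effect and buffer without enzyme for full effect; nearly all actives have a fitted effect of over 40% in size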
Target sequence (P25779 123-467 limits assumed): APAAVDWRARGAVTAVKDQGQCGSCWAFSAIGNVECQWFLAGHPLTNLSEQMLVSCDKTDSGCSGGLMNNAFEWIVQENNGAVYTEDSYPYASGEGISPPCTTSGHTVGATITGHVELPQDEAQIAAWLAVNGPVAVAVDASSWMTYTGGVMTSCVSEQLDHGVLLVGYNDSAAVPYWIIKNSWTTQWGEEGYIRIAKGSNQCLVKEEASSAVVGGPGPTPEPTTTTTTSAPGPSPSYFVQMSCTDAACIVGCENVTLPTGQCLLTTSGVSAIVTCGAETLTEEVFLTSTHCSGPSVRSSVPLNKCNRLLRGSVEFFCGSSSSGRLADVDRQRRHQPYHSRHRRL
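Read-out: AMC fluorescence (360 nm excitation, 450 nm emission), four reads over 2 min, first-to-third difference used. Conditions: cruzain 1.5 nM, Z-FR-AMC 2 uM, pH 5.5 acetate, 5 mM DTT, 0.01% Triton X-100.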
Cruzain noTriton: inhibitors of Trypanosoma cruzi cruzain without detergent. P25779. purified cruzain, Z-FR-AMC fluorescence, no detergent. Potency, µM, for inactives: max response, negative = inhibition, usual class: inhibitors. hit rate 2.3% among 200,000;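 also: plate controls were enzyme without inhibitor for no effect and buffer without enzyme for full effect; nearly all actives have a fitted effect of over 40% in size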
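Purified cruzain at 1.5 nM, pre-incubated 15 min with compound at room temperature in 100 mM sodium acetate pH 5.5, 5 mM DTT, 0.00005% Triton X-100. Reaction started with 2 uM Z-FR-AMC; AMC fluorescence increase over 60 s gives rate.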
Numbers without * were called inactive; ? = inconclusive. Calls follow the shape of the dose curve; as a rule, active = well fitted curve in the direction sought with a large enough effect; inconclusive = small, poorly fitted or top-dose-only effect, or another doubt; inactive = no such curve, though single readings can be large; an effect the other way counts as inactive or inconclusive. Potency is read from the fitted curve at half-maximal effect.

SMILES	Cruzain Triton	Cruzain noTriton
COc1ccccc1NS(=O)(=O)c1cc(NC(=S)NCCN2CCOCC2)ccc1N1CCOCC1	-5.2%	?
O=C(c1ccccc1)c1ccc2nc(-c3ccc(NC(=O)c4ccccc4Br)cc3)[nH]c2c1	-2.8%	2.5%
Cc1ccc(NC(=O)CSc2nc(=O)n(CCN3CCOCC3)c3c2CCC3)c(C)c1	-0.7%	-6.6%
Cc1cccc(C)c1OC[C@H](C)N	-1.0%	-0.4%
CC(=O)Nc1ccc(-c2cc(-c3ccc(NC(C)=O)cc3)nc(-c3ccc(NC(C)=O)cc3)n2)cc1	?	31.6µM*
COc1ccc(NS(=O)(=O)c2cc(NC(=O)/C=C/c3cc(OC)ccc3OC)ccc2N2CCCCC2)cc1	-1.7%	6.31µM*
O=C(NNS(=O)(=O)c1ccccc1)c1cc2cc3ccccc3nc2s1	-7.4%	-6.6%
CN(C(=O)c1cc2c(s1)-c1ccc(Cl)cc1SC2)c1cccc(C(F)(F)F)c1	-6.8%	0.2%
COc1ccc(-c2cc(C)nc(SCc3cccc(C(=O)O)c3)n2)cc1	-11.5%	26.5%
COc1ccc(Cl)cc1Nc1nc(-c2sc(NC(=O)c3ccco3)nc2C)cs1	-1.1%	15.8µM*
Oc1c(C(c2ccc(Cl)cc2)N2CCOCC2)sc2nc(-c3ccco3)nn12 (stereo not given)	-6.9%	?
Oc1ccc2ccccc2c1C1Nc2cccc3cccc(c23)N1	-7.4%	?
CCCCCCOc1ccc(/C=c2\s/c(=C(/C#N)C(=O)NCc3ccco3)n(-c3ccccc3)c2=O)cc1	-0.9%	3.16µM*
COC(=O)c1ccc(Sc2ccc(C)cc2)c(N)c1	-1.1%	-5.1%
S=C(Nc1ccc(Oc2ccc(NC(=S)NC3CCCCC3)cc2)cc1)NC1CCCCC1	-0.5%	3.98µM*
CCCn1c(CCNC(=O)c2cccs2)nc2ccccc21	15.8µM*	15.2%
O=C(CCCCCn1c(=O)c2sccc2n(CC(=O)Nc2ccccc2F)c1=O)NCc1ccc2c(c1)OCO2	-3.3%	1.8%
O=C(CSc1nncn2c1cc1sccc12)Nc1ccccc1C(F)(F)F	-0.7%	-10.8%
CCCCC(=O)Nc1nc(C)c(-c2csc(Nc3cc(OC)ccc3OC)n2)s1	-1.8%	?
CCn1c(SC)nc2c([nH]c3ccccc32)c1=O	0.5%	1.0%
Cc1cc(C)c(S(=O)(=O)N2CCN(c3ccc([N+](=O)[O-])c(NCC4CCCO4)c3)CC2)c(C)c1 (stereo not given)	-8.3%	?
N#CCCN/N=C(\Cc1nc2ccccc2[nH]1)c1ccccc1	-0.5%	-5.0%
CC(=O)c1ccc(Sc2nnnn2-c2ccccc2)c([N+](=O)[O-])c1	0.0%	0.9%
O=C(NC(=S)Nn1cnc2c(cnn2-c2ccccc2)c1=O)c1ccc(Cl)cc1	-2.7%	1.7%
O=C(NNC(=O)c1sc2cccc(Cl)c2c1Cl)Nc1ccccc1	2.1%	10µM*
SMILES	Cruzain Triton	Cruzain noTriton
CC(=O)c1ccc2c(c1)C1C(Cl)C(Sc3ccccc3[N+](=O)[O-])CC1C(c1ccccc1)N2 (stereo not given)	-6.1%	3.98µM*
COc1cccc(NC(=O)Cn2c(=O)n(Cc3ccc(C(=O)NCc4ccc5c(c4)OCO5)cc3)c(=O)c3ccccc32)c1	-2.0%	12.6µM*
Cc1ccccc1Cn1nnc2c(=O)[nH]c(C3CCN(C(=O)c4ccccc4)CC3)nc21	-2.0%	5.8%
COC(=O)c1ccc(NC(=O)CSc2nnc(COc3ccc4c(c3)CCCC4)o2)cc1	5.4%	10µM*
Cc1ccc2c(c1)c1c3n2CCN(C(=O)c2cccc(C(F)(F)F)c2)C3CCC1 (stereo not given)	-4.7%	0.631µM*
C/C(=N/NS(=O)(=O)c1ccc(Cl)cc1)c1cccc(NC(=O)c2ccc(Cl)cc2Cl)c1	1.2%	25.1µM*
CCOC(=O)N/N=C/c1ccc(N2CCOCC2)s1	-6.6%	-17.7%
Cc1ccccc1NC(=O)CSc1nccn1C	0.2%	9.7%
CCOC(=O)c1c(C)n(-c2ccccc2)c2ccc(OC(=O)COc3ccc(Cl)cc3)cc12	0.4%	8.8%
CC(=O)[C@H]1CC[C@H]2[C@@H]3C=CC4=CC(=O)CC[C@@]4(C)[C@H]3CC[C@]12C	-5.4%	-11.8%
Cc1ccccc1NC(=O)CSc1nc2cc3c(cc2cc1C)CCC3	-5.3%	7.0%
c1c2c(cc3sc(N4CCOCC4)nc13)OCO2	2.5%	-19.8%
CCC(C)C(=O)Nc1nc(C)c(-c2csc(Nc3cc(Cl)ccc3OC)n2)s1 (stereo not given)	1.4%	-15.7%
Clc1ccc(-c2nnc(SCc3ccon3)o2)c(Cl)c1	-2.8%	-1.9%
O=[N+]([O-])c1ccc(N/N=C/c2c[nH]c3ccccc23)cc1	-4.1%	25.1µM*
COc1cccc(Cn2c(=O)n(-c3cc(C)cc(C)c3)c(=O)c3oc4ccccc4c32)c1	-1.5%	-8.5%
CCOC(=O)CSc1nc2cc(C(=O)NCc3ccco3)ccc2c(=O)n1C1CCCCC1	0.4%	?
CN1C(=O)C2(SCC(=O)N2c2ccc(F)cc2)c2ccccc21 (stereo not given)	-2.6%	6.3%
